Results filed as inconclusive are left out. Some compounds were tested as several samples or in several runs, with calls that do not always agree. Calls of active or inactive are those of the source. Rule for the calls, unless noted: active = hit-call score of the fitted dose curve at least 0.9, where 1 is the maximum; inconclusive = response in the unintended direction; inactive = score below 0.9.
Legend:
[1] = ATG_CMV_CIS: Attagene CIS-FACTORIAL HepG2 Assay for human CMV (Internal Marker) (AID 2282928; active = hit-call score of the fitted dose curve at least 0.9, where 1 is the maximum; inactive = score below 0.9;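 note: endpoint acts as a background internal control marker rather than a target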); settings: HepG2 CMV promoter reporter, transcription factor profiling; actives raise or lower the signal
Outline: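 Cell system: HepG2, transiently transfected multiple reporter units under cis promoters. Exposure: 24 h. Detection: RT-PCR, FAM labeling, HpaI digestion, capillary electrophoresis. Analysis: bidirectional, DMSO baseline.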

[2] = ATG_GRE_CIS: Attagene CIS-FACTORIAL HepG2 Assay for human Glucocorticoid Response Elements (GRE) (AID 2282947; active = hit-call score of the fitted dose curve at least 0.9, where 1 is the maximum; inactive = score below 0.9); settings: HepG2 GRE cis-reporter, Attagene multiplex mRNA; actives raise or lower the signal
Outline: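 HepG2 cells transiently transfected with multiple cis-promoter reporter units measure endogenous TF activity; 24 h compound exposure. Reporter mRNA quantified by RT-PCR, FAM labelling, HpaI digestion and capillary electrophoresis; bidirectional fit vs DMSO baseline.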

[3] = molecular target: Hepatocyte nuclear factor 6 (Homo sapiens) (UniProt Q9UBC0); test: ATG_HNF6_CIS: Attagene CIS-FACTORIAL HepG2 Assay for human Hepatocyte Nuclear Factor 6 (HNF6) (AID 2282952; active = hit-call score of the fitted dose curve at least 0.9, where 1 is the maximum; inactive = score below 0.9); settings: HepG2 Attagene cis-factorial HNF6 reporter transcription; actives raise or lower the signal
Chain of Hepatocyte nuclear factor 6 (Homo sapiens) (Q9UBC0 whole entry, looked up): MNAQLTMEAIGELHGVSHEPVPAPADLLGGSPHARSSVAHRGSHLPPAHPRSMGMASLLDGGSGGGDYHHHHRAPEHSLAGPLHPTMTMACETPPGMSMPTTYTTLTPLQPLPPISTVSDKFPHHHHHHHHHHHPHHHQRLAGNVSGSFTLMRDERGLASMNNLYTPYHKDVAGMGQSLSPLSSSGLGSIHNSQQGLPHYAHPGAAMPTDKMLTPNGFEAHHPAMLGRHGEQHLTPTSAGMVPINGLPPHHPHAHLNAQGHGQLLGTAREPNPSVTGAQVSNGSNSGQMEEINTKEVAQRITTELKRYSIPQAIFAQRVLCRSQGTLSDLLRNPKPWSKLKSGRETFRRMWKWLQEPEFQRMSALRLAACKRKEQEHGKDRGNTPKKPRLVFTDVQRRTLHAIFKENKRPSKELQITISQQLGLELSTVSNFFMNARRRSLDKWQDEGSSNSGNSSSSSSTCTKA
Outline: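 HepG2, transient MRTU transfection (cis promoters); 24 h chemical exposure; total RNA → oligo(dT) RT → PCR → 6-FAM labelling → HpaI cut → CE; bidirectional fit vs DMSO.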

[4] = ATG_PPRE_CIS: Attagene CIS-FACTORIAL HepG2 Assay for human Peroxisome Proliferator-activated Response Element (PPRE) (AID 2282958; active = hit-call score of the fitted dose curve at least 0.9, where 1 is the maximum; inactive = score below 0.9); settings: HepG2 PPRE cis-element reporter, Attagene transcription factor profiling; actives raise or lower the signal
Outline: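 DMSO served as negative control and baseline for bidirectional curve fitting. Signal came from PPRE-regulated reporter mRNA in HepG2 cells, measured 24 h post-dosing by RT-PCR, 6-FAM primer extension and capillary electrophoresis.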

[5] = ATG_TAL_CIS: Attagene CIS-FACTORIAL HepG2 Assay for human TAL Basal Promoter (AID 2282966; active = hit-call score of the fitted dose curve at least 0.9, where 1 is the maximum; inactive = score below 0.9;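 note: background control endpoint measuring basal TAL promoter reporter mRNA not a specific factor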); settings: HepG2 Attagene cis-factorial TAL promoter reporter; actives raise or lower the signal
Outline: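 Fluorescence of labelled reporter cDNA fragments, resolved by capillary electrophoresis, gave the readout. Human HepG2 liver cells carried transiently transfected cis-element reporter units and were treated for 24 hours; activity was fitted bidirectionally against DMSO.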

[6] = ATG_VDRE_CIS: Attagene CIS-FACTORIAL HepG2 Assay for human Vitamin D Receptor Element (VDRE) (AID 2282968; active = hit-call score of the fitted dose curve at least 0.9, where 1 is the maximum; inactive = score below 0.9); settings: HepG2 VDRE cis-reporter transcription, actives raise or lower the signal
Outline: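 HepG2 cells transiently transfected with cis-element reporter units, dosed 24 h; reporter mRNA measured by RT-PCR, 6-FAM labeling, HpaI digestion and capillary electrophoresis. Activity fitted bidirectionally against DMSO baseline.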

[7] = ATG_M_06_TRANS: Attagene TRANS-FACTORIAL HepG2 Assay for M06 Transcription Factor (Internal Marker) (AID 2282983); settings: HepG2 Attagene TRANS M06 internal marker reporter;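 note: reporter transcript level by RT-PCR then capillary electrophoresis fluorescence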
Outline: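 Transfect HepG2 with MRTUs → dose compounds 24 h → isolate RNA, oligo(dT) RT → PCR with reporter primers → 6-FAM primer extension → HpaI digest → CE fragment analysis. Positive direction vs DMSO.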

[8] = ATG_M_32_TRANS: Attagene TRANS-FACTORIAL HepG2 Assay for M32 Transcription Factor (Internal Marker) (AID 2282984); settings: HepG2 Attagene TRANS M32 internal marker reporter;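 note: transcript level of a background control reporter unit measured by RT-PCR and capillary electrophoresis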
Outline: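 HepG2 cells transiently transfected with multiple GAL4-UAS reporter transcription units, dosed for 24 hours; reporter mRNA quantified by RT-PCR, 6-FAM primer extension, HpaI digestion and capillary electrophoresis. Gain-of-signal fitted versus DMSO baseline; internal background-control marker.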

[9] = ATG_NFI_CIS: Attagene CIS-FACTORIAL HepG2 Assay for human Nuclear Factor I (NFI) (AID 2282989; active = hit-call score of the fitted dose curve at least 0.9, where 1 is the maximum; inactive = score below 0.9); settings: HepG2 cis-regulatory reporter, NFI response element transcription; actives raise or lower the signal
Outline: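 HepG2 cells transiently transfected with cis-element-driven multiplexed reporter transcription units, dosed for 24 h. Reporter mRNA quantified by RT-PCR, fluorescent labelling, HpaI digestion and capillary electrophoresis; bidirectional fit versus DMSO baseline.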

[10] = ATG_NF_kB_CIS: Attagene CIS-FACTORIAL HepG2 Assay for human Nuclear Factor Kappa B (NF-kB) (AID 2282991; active = hit-call score of the fitted dose curve at least 0.9, where 1 is the maximum; inactive = score below 0.9); settings: HepG2 Attagene cis-factorial NF-kB reporter mRNA; actives raise or lower the signal
Outline: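 DMSO served as negative control and baseline for bidirectional curve fitting. Transiently transfected HepG2 cells were dosed for 24 h, then reporter transcripts were measured by RT-PCR with capillary electrophoresis detection.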

[11] = molecular target: Peroxisome proliferator-activated receptor gamma (Homo sapiens) (UniProt P37231); test: ATG_PPARg_TRANS: Attagene TRANS-FACTORIAL HepG2 Assay for human Peroxisome Proliferator-activated Receptor-gamma (PPARg) (AID 2283007)
Chain of Peroxisome proliferator-activated receptor gamma (Homo sapiens) (P37231 whole entry, looked up, the tested form may be a part): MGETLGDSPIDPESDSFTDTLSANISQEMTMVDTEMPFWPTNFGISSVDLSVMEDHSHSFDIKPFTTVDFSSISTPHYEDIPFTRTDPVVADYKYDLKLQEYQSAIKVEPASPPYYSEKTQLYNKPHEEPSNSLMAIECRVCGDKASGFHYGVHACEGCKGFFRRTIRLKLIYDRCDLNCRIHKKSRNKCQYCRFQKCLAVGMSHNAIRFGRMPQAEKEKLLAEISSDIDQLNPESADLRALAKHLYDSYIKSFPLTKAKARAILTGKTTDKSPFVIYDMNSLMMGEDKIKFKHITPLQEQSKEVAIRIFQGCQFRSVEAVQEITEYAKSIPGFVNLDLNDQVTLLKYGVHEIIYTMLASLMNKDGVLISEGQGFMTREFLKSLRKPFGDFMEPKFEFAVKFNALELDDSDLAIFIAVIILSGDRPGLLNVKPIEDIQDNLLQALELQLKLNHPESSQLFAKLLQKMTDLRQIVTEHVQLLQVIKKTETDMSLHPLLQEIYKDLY
Outline: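 Chimeric NR-Gal4 transactivation is measured in transiently transfected HepG2 cells by reporter mRNA induction at 24 h. Detection uses RT-PCR with fluorescent labelling and capillary electrophoresis; DMSO defines baseline.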

[12] = molecular target: Retinoic acid receptor RXR-alpha (Homo sapiens) (UniProt P19793); test: ATG_RXRa_TRANS: Attagene TRANS-FACTORIAL HepG2 Assay for human Retinoid X Receptor alpha (RXRa) (AID 2283012)
Chain of Retinoic acid receptor RXR-alpha (Homo sapiens) (P19793 whole entry, looked up, the tested form may be a part): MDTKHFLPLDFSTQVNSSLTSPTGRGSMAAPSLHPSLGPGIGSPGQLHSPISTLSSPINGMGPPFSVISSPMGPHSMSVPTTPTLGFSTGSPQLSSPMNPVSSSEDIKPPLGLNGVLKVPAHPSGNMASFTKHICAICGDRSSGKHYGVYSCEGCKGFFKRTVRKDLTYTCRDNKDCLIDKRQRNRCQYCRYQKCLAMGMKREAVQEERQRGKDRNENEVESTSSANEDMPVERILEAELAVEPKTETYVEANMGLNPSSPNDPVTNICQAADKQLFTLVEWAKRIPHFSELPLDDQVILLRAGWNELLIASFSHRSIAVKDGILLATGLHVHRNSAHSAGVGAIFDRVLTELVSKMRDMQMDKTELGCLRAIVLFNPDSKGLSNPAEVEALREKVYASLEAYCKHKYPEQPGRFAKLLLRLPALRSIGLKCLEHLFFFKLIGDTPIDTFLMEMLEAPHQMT
Outline: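 Cells (HepG2) carried transiently transfected GAL4-responsive reporter units. Following a 24 h chemical incubation, reporter mRNA induction was read via RT-PCR fragment analysis; DMSO served as negative control and baseline.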

[13] = molecular target: human Thyroid Receptor alpha (THRa1), THRA (gene 7067) (UniProt P10827); test: ATG_THRa1_TRANS: Attagene TRANS-FACTORIAL HepG2 Assay for human Thyroid Receptor alpha (THRa1) (AID 2283014)
Chain of human Thyroid Receptor alpha (THRa1), THRA (gene 7067) (P10827 whole entry, looked up, the tested form may be a part): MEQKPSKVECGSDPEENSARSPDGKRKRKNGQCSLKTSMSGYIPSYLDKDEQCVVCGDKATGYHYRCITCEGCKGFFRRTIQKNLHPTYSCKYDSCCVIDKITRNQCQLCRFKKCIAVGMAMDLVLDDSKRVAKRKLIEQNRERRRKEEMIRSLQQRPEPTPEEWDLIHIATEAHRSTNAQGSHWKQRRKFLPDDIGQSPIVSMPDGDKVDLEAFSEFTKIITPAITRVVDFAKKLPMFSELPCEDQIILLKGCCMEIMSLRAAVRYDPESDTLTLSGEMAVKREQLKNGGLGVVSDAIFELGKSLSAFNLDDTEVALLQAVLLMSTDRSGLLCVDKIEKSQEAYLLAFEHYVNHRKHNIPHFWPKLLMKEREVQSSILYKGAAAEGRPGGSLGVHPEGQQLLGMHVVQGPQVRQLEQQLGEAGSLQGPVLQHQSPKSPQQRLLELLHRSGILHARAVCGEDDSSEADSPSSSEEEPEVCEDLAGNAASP
Outline: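 Reporter transcript induction, read by capillary electrophoresis of 6-FAM-labelled RT-PCR products, reflects activity of a transfected THRa1-Gal4 fusion in HepG2 liver cells. Cells were dosed for 24 h; activity was fitted in the positive direction against DMSO.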

[14] = molecular target: Cellular tumor antigen p53 (Homo sapiens) (UniProt P04637); test: TOX21_p53_BLA_p2_ratio: Tox21 HCT-116 p53 Agonism Beta-lactamase Assay, Ratio, Phase 2 (AID 2283592)
Chain of Cellular tumor antigen p53 (Homo sapiens) (P04637 whole entry, looked up): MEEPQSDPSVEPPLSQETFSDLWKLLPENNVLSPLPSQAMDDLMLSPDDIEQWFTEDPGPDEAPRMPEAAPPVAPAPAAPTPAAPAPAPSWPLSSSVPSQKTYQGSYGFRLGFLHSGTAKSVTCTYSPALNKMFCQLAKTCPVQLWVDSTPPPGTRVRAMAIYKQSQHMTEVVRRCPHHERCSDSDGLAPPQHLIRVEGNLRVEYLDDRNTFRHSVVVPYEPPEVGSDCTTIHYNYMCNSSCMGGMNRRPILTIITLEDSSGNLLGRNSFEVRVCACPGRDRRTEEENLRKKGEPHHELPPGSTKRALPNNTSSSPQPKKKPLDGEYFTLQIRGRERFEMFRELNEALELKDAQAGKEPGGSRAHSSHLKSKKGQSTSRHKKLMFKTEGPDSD
Outline: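 HCT116 p53-bla; 4000 cells/well; 5 h pre-incubation; cpd in DMSO, 217-fold dilution; 16 h 37C/5% CO2; CCF4-AM 2 h RT; Ex 405, Em 460/530 ratio; DMSO = baseline; positive fitting direction.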

[15] = molecular target: Cellular tumor antigen p53 (Homo sapiens) (UniProt P04637); test: TOX21_p53_BLA_p5_ratio: Tox21 HCT-116 p53 Agonism Beta-lactamase Assay, Ratio, Phase 5 (AID 2283599)
Outline: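 HCT-116 cells carrying a p53-inducible beta-lactamase reporter were seeded at 4000 cells/well and dosed after 5 h with compound in DMSO (217-fold dilution). After 16 h at 37C, CCF4-AM substrate was added for 2 h, and the 460/530 nm emission ratio was scored as gain-of-signal versus DMSO.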

[16] = ATG_PBREM_CIS: Attagene CIS-FACTORIAL HepG2 Assay for human Phenobarbital-responsive Enhancer Module (PBREM) (AID 2282955; active = hit-call score of the fitted dose curve at least 0.9, where 1 is the maximum; inactive = score below 0.9); settings: HepG2 PBREM cis-reporter, Attagene multiplexed transcription; actives raise or lower the signal
Outline: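 Multiplexed cis-reporter readout in human hepatoma HepG2 cells; PBREM-regulated transcript quantified after 24 h exposure by fluorescent RT-PCR fragment analysis. Signal changes up or down fitted relative to DMSO.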

[17] = molecular target: Nuclear receptor subfamily 4 group A member 2 (Homo sapiens) (UniProt P43354); test: ATG_NURR1_TRANS: Attagene TRANS-FACTORIAL HepG2 Assay for human Nuclear Receptor Related Protein 1 (NURR1) (AID 2282985); settings: HepG2 Attagene TRANS reporter, mRNA readout
Chain of Nuclear receptor subfamily 4 group A member 2 (Homo sapiens) (P43354 whole entry, looked up, the tested form may be a part): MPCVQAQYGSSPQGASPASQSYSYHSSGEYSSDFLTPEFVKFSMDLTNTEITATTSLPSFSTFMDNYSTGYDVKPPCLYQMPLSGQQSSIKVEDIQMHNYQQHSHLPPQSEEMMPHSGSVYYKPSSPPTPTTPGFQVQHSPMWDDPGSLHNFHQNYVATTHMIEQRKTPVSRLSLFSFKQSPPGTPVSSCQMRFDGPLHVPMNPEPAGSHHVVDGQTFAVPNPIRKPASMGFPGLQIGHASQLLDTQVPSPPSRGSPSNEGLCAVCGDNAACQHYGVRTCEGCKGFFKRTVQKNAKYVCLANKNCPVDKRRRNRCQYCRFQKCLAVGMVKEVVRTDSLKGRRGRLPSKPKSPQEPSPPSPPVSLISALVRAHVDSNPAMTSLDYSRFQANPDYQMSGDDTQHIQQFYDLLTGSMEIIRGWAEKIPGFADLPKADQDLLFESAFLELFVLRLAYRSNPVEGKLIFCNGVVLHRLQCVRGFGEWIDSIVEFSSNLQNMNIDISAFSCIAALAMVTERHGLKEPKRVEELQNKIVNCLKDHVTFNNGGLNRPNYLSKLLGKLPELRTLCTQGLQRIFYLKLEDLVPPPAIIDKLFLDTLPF
Outline: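 HepG2 cells transiently transfected with GAL4-UAS reporter units and chimeric NR-Gal4 constructs; chemical exposure 24 h. Reporter mRNA quantified by RT-PCR, fluorescent labelling and capillary electrophoresis; gain of signal fitted relative to DMSO baseline.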

[18] = molecular target: Nuclear receptor subfamily 1 group I member 2 (Homo sapiens) (UniProt O75469); test: ATG_PXR_TRANS: Attagene TRANS-FACTORIAL HepG2 Assay for human Pregnane X Receptor (PXR) (AID 2283008)
Chain of Nuclear receptor subfamily 1 group I member 2 (Homo sapiens) (O75469 whole entry, looked up, the tested form may be a part): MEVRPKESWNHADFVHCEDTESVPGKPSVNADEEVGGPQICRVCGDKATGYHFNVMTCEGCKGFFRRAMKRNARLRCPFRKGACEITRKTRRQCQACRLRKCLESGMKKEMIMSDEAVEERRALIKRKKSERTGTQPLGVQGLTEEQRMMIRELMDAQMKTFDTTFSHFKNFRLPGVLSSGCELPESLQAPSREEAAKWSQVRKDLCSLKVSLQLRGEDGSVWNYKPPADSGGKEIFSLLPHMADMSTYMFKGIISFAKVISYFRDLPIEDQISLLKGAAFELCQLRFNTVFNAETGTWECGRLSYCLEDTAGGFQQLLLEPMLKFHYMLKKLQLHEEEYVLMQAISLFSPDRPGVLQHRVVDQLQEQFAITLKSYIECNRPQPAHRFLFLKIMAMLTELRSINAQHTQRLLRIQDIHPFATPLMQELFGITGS
Outline: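 Fluorescence intensity of FAM-labelled, HpaI-digested reporter amplicons, separated by capillary electrophoresis, quantifies induction. HepG2 cells with PXR-Gal4 trans-reporter system were exposed 24 h; DMSO defines baseline.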

[19] = ATG_XTT_Cytotoxicity: Cytotoxicity Assessment in the Attagene TRANS-FACTORIAL HepG2 Assay (AID 2283584)
Outline: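 Cells: human HepG2, transiently transfected with MRTU reporter constructs. Exposure 24 h. Readout: XTT, cell number. Baseline/neg ctrl DMSO; loss-of-signal scored.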

[20] = ACEA_ER_AUC_viability: ACEA Biosciences xCELLigence Real-Time Cell Analysis on Estrogen Receptor Agonism for Viability (AID 2283782);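 note: continuous compound exposure with impedance area under curve over 80 h; hit means loss of impedance signal meaning reduced cell growth or viability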
Outline: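 T-47D human breast cells in phenol red-free RPMI1640 with 10% charcoal-stripped FBS were dosed with an 8-point 1:4 dilution series from 100 uM top final concentration, in duplicate. Impedance-based growth was followed for 80 h; AUC analysed versus DMSO.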

## CCOC(=O)N(C)N=O
[1]
  outcome: inactive
[2]
  outcome: inactive
[3]
  outcome: inactive
[4]
  outcome: inactive
[5]
  outcome: inactive
[6]
  outcome: inactive
[7]
  outcome: inactive
[8]
  outcome: inactive
[9]
  outcome: inactive
[10]
  outcome: inactive
[11]
  outcome: inactive
[12]
  outcome: inactive
[13]
  outcome: inactive
[14]
  outcome: inactive
[15]
  outcome: inactive

## O=c1c2ccccc2c(=O)c2c1cc(Cl)c1[nH]c3c([nH]c12)c(Cl)cc1c(=O)c2ccccc2c(=O)c13
[1]
  outcome: inactive
[2]
  outcome: inactive
[16]
  outcome: inactive
[4]
  outcome: inactive
[6]
  outcome: inactive
[7]
  outcome: inactive
[17]
  outcome: inactive
[9]
  outcome: inactive
[11]
  AC50: 40.5 µM (active)
[18]
  AC50: 10.1 µM (active)
[12]
  outcome: inactive
[19]
  outcome: inactive
[15]
  outcome: inactive
[20]
  AC50: 6.28 µM (active)

## CC1(C)C(=O)NC(=O)NC1=O
[2]
  outcome: inactive
[3]
  outcome: inactive
[16]
  outcome: inactive
[6]
  outcome: inactive
[8]
  outcome: inactive
[17]
  outcome: inactive
[10]
  outcome: inactive
[11]
  outcome: inactive
[18]
  outcome: inactive
[12]
  outcome: inactive
[13]
  outcome: inactive
[19]
  outcome: inactive
[14]
  outcome: inactive
[15]
  outcome: inactive

## O=S(=O)(O)O
[1]
  outcome: inactive
[3]
  outcome: inactive
[5]
  outcome: inactive
[7]
  outcome: inactive
[17]
  outcome: inactive
[9]
  outcome: inactive
[18]
  outcome: inactive
[12]
  outcome: inactive
[13]
  outcome: inactive
[19]
  outcome: inactive
[20]
  AC50: 6.09 µM (active)

## CCCCCc1cc(O)cc(O)c1
[1]
  outcome: inactive
[3]
  outcome: inactive
[16]
  outcome: inactive
[4]
  AC50: 19.8 µM (active)
[5]
  AC50: 100 µM (active)
[6]
  AC50: 16 µM (active)
[7]
  outcome: inactive
[8]
  outcome: inactive
[17]
  outcome: inactive
[9]
  outcome: inactive
[10]
  outcome: inactive
[11]
  AC50: 10.5 µM (active)
[18]
  AC50: 11.1 µM (active)
[13]
  outcome: inactive
[19]
  outcome: inactive
[14]
  AC50: 83.7 µM (active)
  outcome: inactive
[15]
  outcome: inactive

## Nc1c(Cl)c(Cl)c(Cl)c(Cl)c1Cl
[1]
  AC50: 34.2 µM (active)
[2]
  outcome: inactive
[16]
  outcome: inactive
[4]
  outcome: inactive
[5]
  outcome: inactive
[6]
  outcome: inactive
[7]
  outcome: inactive
[8]
  outcome: inactive
[17]
  outcome: inactive
[9]
  outcome: inactive
[11]
  outcome: inactive
[18]
  AC50: 13.3 µM (active)
[12]
  outcome: inactive
[13]
  outcome: inactive
[20]
  outcome: inactive

## C=CC(=O)OCCO
[1]
  outcome: inactive
[2]
  outcome: inactive
[3]
  outcome: inactive
[16]
  outcome: inactive
[5]
  outcome: inactive
[6]
  AC50: 116 µM (active)
[7]
  outcome: inactive
[17]
  outcome: inactive
[9]
  AC50: 164 µM (active)
[10]
  AC50: 17.1 µM (active)
[18]
  outcome: inactive
[12]
  outcome: inactive
[13]
  outcome: inactive
[19]
  outcome: inactive
[14]
  outcome: inactive
[15]
  outcome: inactive
[20]
  AC50: 46.4 µM (active)

## CN1C[C@H](C(=O)N[C@]2(C)O[C@@]3(O)[C@@H]4CCCN4C(=O)[C@H](Cc4ccccc4)N3C2=O)C=C2c3cccc4[nH]cc(c34)C[C@H]21
[1]
  outcome: inactive
[2]
  outcome: inactive
[16]
  outcome: inactive
[5]
  outcome: inactive
[6]
  AC50: 0.966 µM (active)
[8]
  outcome: inactive
[17]
  outcome: inactive
[9]
  outcome: inactive
[10]
  outcome: inactive
[18]
  AC50: 0.534 µM (active)
[13]
  outcome: inactive
[19]
  outcome: inactive
[14]
  outcome: inactive
[15]
  outcome: inactive

— PubChem BioAssay (EPA / NIEHS)
